From PubChem BioAssay (NCATS)
Records with an inconclusive call do not appear. Activity calls are given as the source filed them. Unless noted, calls follow the shape of the full dose curve.

Experiments:
[1] = qHTS for Inhibitors of the Functional Ribonucleoprotein Complex (vRNP) of Lassa (LASV) Arenavirus: LASV Primary Screen - GLuc reporter signal (AID 1347082; calls by dose curve; tested in HEK293 reporter line; also: nearly all actives have a fitted effect of over 60% in size; as to activity change, negative = inhibition: series mostly up to about 57 µM)
[2] = qHTS for Inhibitors of the Functional Ribonucleoprotein Complex (vRNP) of Lassa (LASV) Arenavirus: Viability assay - alamar blue signal for LASV Primary Screen (AID 1347083; calls by dose curve; tested in HEK293 reporter line; also: nearly all actives have a fitted effect of over 80% in size; as to activity change, negative = reduced viability: series mostly up to about 57 µM)
[3] = qHTS for Inhibitors of the Functional Ribonucleoprotein Complex (vRNP) of Lymphocytic Choriomeningitis Arenaviruses (LCMV): Viability assay - alamar blue signal for LCMV Primary Screen (AID 1347085; calls by dose curve; tested in HEK293 reporter line; also: nearly all actives have a fitted effect of over 80% in size; as to activity change, negative = lower viability: series mostly up to about 57 µM)
[4] = biological target: Nucleoprotein (Lymphocytic choriomeningitis virus (strain Armstrong)) (UniProt P09992); assay: qHTS for Inhibitors of the Functional Ribonucleoprotein Complex (vRNP) of Lymphocytic Choriomeningitis Arenaviruses (LCMV): LCMV Primary Screen - GLuc reporter signal (AID 1347086); also: nearly all actives have a fitted effect of over 70% in size; as to activity change, negative = inhibition: series mostly up to about 57 µM
% is scaled to controls: 0 for no effect and ±100 for the full control effect; potency is read from the fitted curve at half-maximal effect.

Nucleoprotein (Lymphocytic choriomeningitis virus (strain Armstrong)), sequence (P09992 whole entry, looked up): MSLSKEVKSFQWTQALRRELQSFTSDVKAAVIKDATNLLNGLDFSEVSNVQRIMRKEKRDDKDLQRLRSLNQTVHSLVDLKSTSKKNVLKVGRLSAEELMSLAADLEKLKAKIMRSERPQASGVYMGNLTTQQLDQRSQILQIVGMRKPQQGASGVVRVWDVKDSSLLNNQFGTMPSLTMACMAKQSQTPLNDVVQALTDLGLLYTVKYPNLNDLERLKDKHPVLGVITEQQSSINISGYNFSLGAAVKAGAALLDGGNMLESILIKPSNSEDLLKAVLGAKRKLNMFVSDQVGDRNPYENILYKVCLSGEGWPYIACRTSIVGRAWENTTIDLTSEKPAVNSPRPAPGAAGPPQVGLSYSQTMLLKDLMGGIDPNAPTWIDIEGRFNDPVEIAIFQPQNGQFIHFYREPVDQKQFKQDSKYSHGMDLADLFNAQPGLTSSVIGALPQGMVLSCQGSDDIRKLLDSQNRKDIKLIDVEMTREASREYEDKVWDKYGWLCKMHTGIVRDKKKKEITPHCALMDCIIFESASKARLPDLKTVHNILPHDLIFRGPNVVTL

COc1cc(C(=O)O)ccc1O
inactive: Potency [1] | Potency [2] | Potency [3] | Potency [4]

COc1cc2c(cc1O)[C@@H]1Cc3cc(O)c(OC)cc3[C@H](C2)N1C
inactive: Potency [1] | Potency [2] | Potency [3] | Potency [4]

C[C@@H](O)[C@H]1O[C@]2(C)CCC[C@H]1O2
inactive: Potency [1] | Potency [2] | Potency [3] | Potency [4]

CCCCC[C@H](O)/C=C/C=C/C/C=C\CCCC(=O)O
inactive: activity change, negative = inhibition [1] -30.5% [at 0.757 µM] | activity change, negative = reduced viability [2] -19.5% [at 0.757 µM] | activity change, negative = lower viability [3] 9.71% [at 0.757 µM] | activity change, negative = inhibition [4] 8.09% [at 0.757 µM]

O=C1C=C(O)c2c(O)cc(O)c(O)c2C1=O
inactive: Potency [1] | Potency [2] | Potency [3] | Potency [4]

C[C@@H](O)CCC[C@H](O)/C=C/[C@@H]1[C@@H](C/C=C\CCCC(=O)O)[C@@H](O)C[C@H]1O
inactive: activity change, negative = inhibition [1] -12.1% [at 0.757 µM] | activity change, negative = reduced viability [2] -24.9% [at 0.757 µM] | activity change, negative = lower viability [3] -64.4% [at 0.757 µM] | activity change, negative = inhibition [4] -26.1% [at 0.757 µM]

Nc1nc2c(ncn2[C@@H]2O[C@H](CO)[C@@H](O)[C@@H]2O)c(=O)[nH]1
inactive: Potency [1] | Potency [2] | Potency [3] | Potency [4]

COc1cc(O)c2c(=O)c3c(O)ccc(O)c3oc2c1
inactive: Potency [1] | Potency [2] | Potency [3] | Potency [4]

CC(C)(O)[C@H](O)COc1c2occc2cc2ccc(=O)oc12
inactive: Potency [1] | Potency [2] | Potency [3] | Potency [4]

CCCO
inactive: Potency [1] | Potency [2] | Potency [3] | Potency [4]

NCCC(=O)c1ccccc1N
inactive: Potency [1] | Potency [2] | Potency [3] | Potency [4]

NC(=O)Nc1ccc(Cl)c(Cl)c1
inactive: Potency [1] | Potency [2] | Potency [3] | Potency [4]

C/C=C(/C)C(=O)O[C@@H]1[C@H](OC(=O)C=C(C)C)c2c(ccc3ccc(=O)oc23)OC1(C)C
inactive: Potency [1] | Potency [2] | Potency [3] | Potency [4]

CC1(C)C(CO)=CC(=O)C2=C1SCC(=O)N2
inactive: Potency [1] | Potency [2] | Potency [3] | Potency [4]

C[C@@H]1C(=O)O[C@@H]2CC34[C@H]5C[C@@H](C(C)(C)C)C36[C@H](OC(=O)[C@@H]6O)OC4(C(=O)O5)[C@@]12O (stereo not given in full)
inactive: Potency [1] | Potency [2] | Potency [3] | Potency [4]

C[C@@H]1CC2OC(=O)[C@@]3(C)C(=O)CC[C@@](C)(C23)[C@@]1(O)CCc1ccoc1 (stereo not given in full)
inactive: Potency [1] | Potency [2] | Potency [3] | Potency [4]

CC(C)=CCC/C(C)=C/CC/C(C)=C/CCC1(C)CCc2cc(O)ccc2O1 (stereo not given)
inactive: Potency [1] | Potency [2] | Potency [3] | Potency [4]

CC(C)(COP(=O)(O)OP(=O)(O)OC[C@H]1O[C@@H](n2cnc3c(N)ncnc32)[C@H](O)[C@@H]1OP(=O)(O)O)[C@H](O)C(=O)NCCC(=O)NCCS
inactive: Potency [1] | Potency [2] | Potency [3] | Potency [4]

COc1cccc2c(=O)c3ccoc3n(C)c12
inactive: Potency [1] | Potency [2] | Potency [3] | Potency [4]

OCCc1c[nH]c2ccccc12
inactive: Potency [1] | Potency [2] | Potency [3] | Potency [4]

COc1ccc(C(=O)OC2CC3CCC(C2)[N+]3(C)[O-])cc1OC (stereo not given)
inactive: Potency [1] | Potency [2] | Potency [3] | Potency [4]

C[C@@H]1O[C@@H](O[C@H]2[C@H](O)[C@@H](O)[C@H](Oc3c(-c4ccc(O)c(O)c4)oc4cc(O)cc(O)c4c3=O)O[C@@H]2CO)[C@H](O)[C@H](O)[C@H]1O
inactive: Potency [1] | Potency [2] | Potency [3] | Potency [4]

C[C@H]([C@@H](N)C(=O)N[C@@H](C(=O)O)[C@@H]1O[C@H](n2ccc(=O)[nH]c2=O)[C@@H](O)[C@H]1O)[C@@H](O)c1ccc(O)cn1
inactive: Potency [1] | Potency [2] | Potency [3] | Potency [4]

CCCCCCCCC1CCC(=O)O1 (stereo not given)
inactive: Potency [1] | Potency [2] | Potency [3] | Potency [4]

CCCCC/C=C\C=C\C(=O)OCC
inactive: Potency [1] | Potency [2] | Potency [3] | Potency [4]

COc1ccc(C(=O)/C=C/c2ccc(O)cc2)c(O)c1C/C=C(\C)CCC=C(C)C
inactive: Potency [1] | Potency [2] | Potency [3] | Potency [4]

CC1=CC(=O)[C@H]2C[C@@H]1C2(C)C
inactive: Potency [1] | Potency [2] | Potency [3] | Potency [4]

COc1cc2c3c(c1OC)C1(C=CC(=O)C=C1)CC3N(C(C)=O)CC2 (stereo not given)
inactive: Potency [1] | Potency [2] | Potency [3] | Potency [4]

O=C1O/C(=C\c2ccc(O)cc2)C(O)=C1c1ccc(O)cc1
inactive: Potency [1] | Potency [2] | Potency [3] | Potency [4]

C[C@@H]1C[C@H]2[C@@H]3C[C@H](F)C4=CC(=O)C=C[C@@]4(C)[C@]3(F)[C@H](O)C[C@]2(C)[C@@]1(O)C(=O)CO
inactive: Potency [1] | Potency [2] | Potency [3] | Potency [4]

CC(C)c1cc(C(=O)N2Cc3ccc(CN4CCN(C)CC4)cc3C2)c(O)cc1O
active: Potency [1] 968 nM | Potency [2] 544 nM | Potency [3] 685 nM | Potency [4] 485 nM

CCOc1ccc(O)cc1
inactive: Potency [1] | Potency [2] | Potency [3] | Potency [4]

COc1cc(C)ccc1C(C)C
inactive: Potency [1] | Potency [2] | Potency [3] | Potency [4]

CC1(C)Oc2cc3oc(=O)ccc3cc2C[C@@H]1O
inactive: Potency [1] | Potency [2] | Potency [3] | Potency [4]

CC1=C[C@H]2OC(=O)[C@@H](C)[C@H]2C[C@@H]2[C@H]1C[C@@H](O)[C@@]2(C)O
inactive: Potency [1] | Potency [2] | Potency [3] | Potency [4]

CCOC(=O)c1cccc(C(=O)OCC)n1
inactive: Potency [1] | Potency [2] | Potency [3] | Potency [4]

C[C@@H]1CC[C@]2(C(=O)O[C@@H]3O[C@H](CO)[C@@H](O)[C@H](O)[C@H]3O)CC[C@]3(C)C(=CCC4[C@@]5(C)CC[C@H](O[C@@H]6OC[C@H](O)[C@H](O[C@@H]7O[C@H](CO)[C@@H](O)[C@H](O)[C@H]7O)[C@H]6O)C(C)(C)C5CC[C@]43C)C2[C@]1(C)O (stereo not given in full)
inactive: Potency [1] | Potency [2] | Potency [3] | Potency [4]

C#C[C@]1(O)CC[C@@H]2[C@@H]3CCC4=CC(=O)CC[C@@H]4[C@H]3CC[C@@]21CC
inactive: Potency [1] | Potency [2] | Potency [3] | Potency [4]

CC/C=C/CCO
inactive: Potency [1] | Potency [2] | Potency [3] | Potency [4]

Cc1[nH]c(C=C2C(=O)Nc3ccccc32)c(C)c1CCC(=O)O
inactive: Potency [1]
active: Potency [2] 10900 nM | Potency [3] 21700 nM | Potency [4] 34300 nM

COc1ccc(-c2cc(=O)c3ccc(O)cc3o2)cc1
inactive: Potency [1] | Potency [2] | Potency [3] | Potency [4]

C=C(C)[C@@H]1CCC2(C(=O)O)CC[C@]3(C)[C@H](CC[C@@H]4[C@@]5(C)CCC(=O)C(C)(C)[C@@H]5CC[C@]43C)[C@@H]12 (stereo not given in full)
inactive: Potency [1] | Potency [2] | Potency [3] | Potency [4]

C=C1CCC2[C@](C)(CO)C(O)CC[C@]2(C)C1CC=C1C(=O)OCC1O (stereo not given in full)
inactive: Potency [1] | Potency [2] | Potency [3] | Potency [4]

COC1[C@@H](OC)C[C@H](C)[C@@H](OC)C2=CC(=O)C=C(NC(=O)/C(C)=C/C=C\[C@H](OC)[C@@H](OC(N)=O)/C(C)=C/[C@@H]1C)C2=O (stereo not given in full)
inactive: activity change, negative = inhibition [1] 1.65% [at 5.82 µM] | activity change, negative = reduced viability [2] 7.34% [at 5.82 µM] | activity change, negative = lower viability [3] 15.6% [at 5.82 µM] | activity change, negative = inhibition [4] 12.1% [at 5.82 µM]

C/C=C1/C[C@@H](C)[C@@](C)(O)C(=O)OCC2=CCN3CC[C@@H](OC1=O)[C@@H]23
inactive: Potency [1] | Potency [2] | Potency [3] | Potency [4]

COC(=O)C1(Cc2ccc(O)c(CC3OC3(C)C)c2)OC(=O)C(O)=C1c1ccc(O)cc1 (stereo not given)
inactive: Potency [1] | Potency [2] | Potency [3] | Potency [4]

c1cnc2c(-c3nccc4c3[nH]c3ccccc34)cccc2c1
inactive: Potency [1] | Potency [2] | Potency [3] | Potency [4]

CCOC(=O)c1c(C)nc(C)c(C(=O)OCC)c1-c1ccccc1
inactive: Potency [1] | Potency [2] | Potency [3] | Potency [4]

O=C(c1ccc(F)cc1)N1CCC[C@H](c2nc(-c3ccc(F)cc3)no2)C1
inactive: Potency [1] | Potency [2] | Potency [3] | Potency [4]

C[C@@H]1O[C@@H](O[C@H]2CC[C@@H](O[C@H]3[C@H](O)C[C@H](c4ccc5c(c4O)C(=O)C4=C(C5=O)[C@@]5(O)C(=O)C[C@](C)(O[C@H]6CC[C@H](O[C@H]7C=CC(=O)[C@H](C)O7)[C@H](C)O6)C[C@@]5(O)C=C4)O[C@@H]3C)O[C@H]2C)C=CC1=O
inactive: Potency [1] | Potency [2] | Potency [3] | Potency [4]

c1ccc2cnccc2c1
inactive: Potency [1] | Potency [2] | Potency [3] | Potency [4]

COc1cc2c(c(OC)c1OC)-c1c(cc3c(c1O)OCO3)C[C@@H](C)[C@@H](C)C2
inactive: Potency [1] | Potency [2] | Potency [3] | Potency [4]

CCCCCCC[C@@H](C/C=C/CCC(=O)O)OC
inactive: Potency [1] | Potency [2] | Potency [3] | Potency [4]

C[C@@H]1C2C[C@@]34COC(=O)C3=CC=C[C@H]4[C@@]13C[C@H](c1ccoc1)O[C@@H]3O2
inactive: Potency [1] | Potency [2] | Potency [3] | Potency [4]

CC1C(=O)OC2CCN3CC=C(COC(=O)C(C)(O)C1(C)O)C23 (stereo not given)
inactive: Potency [1] | Potency [2] | Potency [3] | Potency [4]
